Where “and” joins values, the source holds several entries; their conditions need not be identical. Equal values may be shown once. Results filed as inconclusive are left out. A call without a number means that no potency is given here. Calls of active or inactive are those of the source. Unless noted, the call rests on the fitted dose curve; in most records, active means well fitted curve in the direction sought with a large enough effect in the repeat runs; inconclusive means weak or mixed curves; inactive means no such curve, though single readings can be large; an effect the other way counts as inactive or inconclusive.
Tests used:
[1] = qHTS assay to identify small molecule agonists of the peroxisome proliferator-activated receptor delta (PPARd) signaling pathway - cell viability counter screen (AID 743211); further: nearly all actives have a fitted effect of over 55% in size
Summary of the method: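 Following 5 h plating at 37 C and 5% CO2, PPARd UAS-bla HEK293H cells took up test compounds for 17 h. Viability was quantified by luminescence 30 min after CellTiter-Glo addition at room temperature.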

[2] = biological target: Peroxisome proliferator-activated receptor delta (Homo sapiens) (UniProt Q03181); assay: qHTS assay to identify small molecule agonists of the peroxisome proliferator-activated receptor delta (PPARd) signaling pathway (AID 743212; calls by dose curve)
Peroxisome proliferator-activated receptor delta (Homo sapiens), sequence (Q03181 whole entry, looked up): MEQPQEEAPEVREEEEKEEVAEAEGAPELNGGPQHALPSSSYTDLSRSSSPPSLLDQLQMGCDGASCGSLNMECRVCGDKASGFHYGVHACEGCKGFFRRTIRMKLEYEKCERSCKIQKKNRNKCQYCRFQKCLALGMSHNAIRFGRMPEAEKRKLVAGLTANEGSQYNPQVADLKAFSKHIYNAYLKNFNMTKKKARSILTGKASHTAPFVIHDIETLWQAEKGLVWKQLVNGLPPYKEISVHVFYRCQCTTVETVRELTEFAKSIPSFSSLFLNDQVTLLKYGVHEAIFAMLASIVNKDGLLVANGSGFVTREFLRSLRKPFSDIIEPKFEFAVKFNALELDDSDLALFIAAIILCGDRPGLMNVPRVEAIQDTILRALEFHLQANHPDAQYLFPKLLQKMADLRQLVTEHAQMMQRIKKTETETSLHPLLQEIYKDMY
Summary of the method: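 A PPARd-bla HEK293H line with beta-lactamase under an Upstream Activator Sequence is treated with compounds at 37 C. Substrate loading for 2 h at room temperature precedes the fluorescence measurement.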

[3] = qHTS assay to identify small molecule antagonists of the peroxisome proliferator-activated receptor delta (PPARd) signaling pathway - cell viability counter screen (AID 743213); further: nearly all actives have a fitted effect of over 50% in size; further: potency means the concentration at half of the fitted maximal effect
Summary of the method: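 Agonist-stimulated (L165041, 300 nM final) HEK293H PPARd UAS-bla cells are exposed to compounds for 17 h at 37 C, and ATP-based luminescence (CellTiter-Glo) from the same wells reports cytotoxicity.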

[4] = biological target: Peroxisome proliferator-activated receptor delta (Homo sapiens) (UniProt Q03181); assay: qHTS assay to identify small molecule antagonists of the peroxisome proliferator-activated receptor delta (PPARd) signaling pathway (AID 743215; active means well fitted inhibition curve with a large enough effect in the signal ratio in the repeat runs, not every such curve was filed as active; the % refers to the signal ratio; further: series mostly up to about 62 µM)
Summary of the method: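 With L165041 present at 300 nM final, compounds were incubated 17 h at 37 C on PPARd UAS-bla HEK293H cells. A FRET-based beta-lactamase substrate was then applied for 2 h at room temperature and fluorescence intensity recorded.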

[5] = qHTS assay to identify small molecule agonists of the farnesoid-X-receptor (FXR) signaling pathway - cell viability counter screen (AID 743218); further: nearly all actives have a fitted effect of over 45% in size
Summary of the method: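 After 16 h at 37 C with test compounds, FXR-bla HEK 293T cells were given LiveBLAzer B/G substrate for 2 h at RT and then CellTiter-Glo; luminescence was taken after 30 min.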

[6] = qHTS assay to identify small molecule antagonists of the farnesoid-X-receptor (FXR) signaling pathway - cell viability counter screen (AID 743221; active means well fitted cell-killing curve with a large enough effect in the repeat runs, not every such curve was filed as active; further: nearly all actives have a fitted effect of over 50% in size)
Summary of the method: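 Compound effects on cell number were measured as CellTiter-Glo luminescence in HEK 293T cells expressing FXR-UAS-bla, after 16 h at 37 C with 50 uM CDCA (final).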

[7] = biological target: Vitamin D3 receptor (Homo sapiens) (UniProt P11473); assay: qHTS assay to identify small molecule agonists of the vitamin D receptor (VDR) signaling pathway (AID 743222; calls by dose curve)
Vitamin D3 receptor (Homo sapiens), sequence (P11473 whole entry, looked up): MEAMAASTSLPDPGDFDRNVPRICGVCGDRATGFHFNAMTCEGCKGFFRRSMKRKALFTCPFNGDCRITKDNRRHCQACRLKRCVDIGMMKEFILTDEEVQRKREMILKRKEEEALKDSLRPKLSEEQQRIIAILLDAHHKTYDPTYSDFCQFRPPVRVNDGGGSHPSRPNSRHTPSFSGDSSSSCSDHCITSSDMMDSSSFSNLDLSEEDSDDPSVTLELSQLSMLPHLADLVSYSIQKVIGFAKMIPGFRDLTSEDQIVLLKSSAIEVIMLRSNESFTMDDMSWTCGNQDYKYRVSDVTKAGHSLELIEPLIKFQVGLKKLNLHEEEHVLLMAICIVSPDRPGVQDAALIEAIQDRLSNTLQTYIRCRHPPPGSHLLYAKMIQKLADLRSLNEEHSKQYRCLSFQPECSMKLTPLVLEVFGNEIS
Summary of the method: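 VDR-bla cells were seeded, left 4 h, treated with compounds in DMSO for 16 h, incubated 2 h at RT with B/G FRET substrate, and read for fluorescence.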

[8] = biological target: Vitamin D3 receptor (Homo sapiens) (UniProt P11473); assay: qHTS assay to identify small molecule antagonists of the vitamin D receptor (VDR) signaling pathway (AID 743223; active means well fitted inhibition curve with a large enough effect in the signal ratio in the repeat runs, not every such curve was filed as active; the % refers to the signal ratio)
Summary of the method: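 Beta-lactamase activity in VDR-bla cells is measured by FRET substrate fluorescence (2 h, room temperature) after cells spend 16 h at 37C with test compound and 3 nM final 1alpha,25-dihydroxyvitamin D3.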

[9] = qHTS assay to identify small molecule agonists of the vitamin D receptor (VDR) signaling pathway - cell viability counter screen (AID 743224); further: nearly all actives have a fitted effect of over 50% in size; further: potency means the concentration at half of the fitted maximal effect
Summary of the method: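 Here cell health was gauged by luminescent ATP detection (CellTiter-Glo, 30 min RT) in VDR-bla cells that had been incubated with test compounds for 16 h at 37C and 5% CO2.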

[10] = qHTS assay to identify small molecule antagonists of the vitamin D receptor (VDR) signaling pathway - cell viability counter screen (AID 743225); further: nearly all actives have a fitted effect of over 50% in size
Summary of the method: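 In this counter screen, VDR-bla HEK 293T cells receive test compound plus 3 nM final calcitriol for 16 h at 37C. Room-temperature steps of 2 h with the beta-lactamase substrate, then 30 min with CellTiter-Glo, precede the luminescence read.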

[11] = qHTS assay to identify small molecule agonists of the NFkB signaling pathway (AID 1159509; active means well fitted curve in the direction sought with a large enough effect in the signal ratio in the repeat runs, not every such curve was filed as active; the % refers to the signal ratio; further: series mostly up to about 61 µM)
Summary of the method: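 ME-180 NFkB-bla, 2,000 cells/well, overnight plating; cpd pinned in DMSO, 5 h 37 C; B/G FRET substrate 1.5 h RT; ex 405, em 460/530 nm.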

[12] = qHTS assay to identify small molecule agonists of the NFkB signaling pathway - cell viability counter screen (AID 1159515; calls by dose curve; further: series mostly up to about 61 µM; nearly all actives have a fitted effect of over 55% in size)
Summary of the method: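 5 hr compound treatment of NFkB-bla ME-180 cells (2,000/well, seeded overnight beforehand), followed by reporter substrate for 1.5 hr. CellTiter-Glo added afterward; luminescence after 30 min RT.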

[13] = qHTS assay to identify small molecule agonists of the endoplasmic reticulum stress response signaling pathway (AID 1159516; active means well fitted activation curve with a large enough effect in the signal ratio in the repeat runs, not every such curve was filed as active; the % refers to the signal ratio)
Summary of the method: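 Reporter HeLa cells (ESRE-beta-lactamase) underwent 5 hr compound incubation at 37 C and 5% CO2 in quantitative HTS format. Detection followed 2 hr of FRET substrate loading at room temperature.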

[14] = qHTS assay to identify small molecule agonists of the endoplasmic reticulum stress response signaling pathway - cell viability counter screen (AID 1159517; calls by dose curve)
Summary of the method: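 CellTiter-Glo was added to wells already read for beta-lactamase FRET, and luminescence was recorded 30 min later. Cells: ESRE-bla HeLa, 1,500 per well, compound exposure 5 hr at 37 C.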

[15] = qHTS assay to identify small molecule antagonists of the retinoid-related orphan receptor gamma (ROR-gamma) signaling pathway - cell viability counter screen (AID 1159520); further: nearly all actives have a fitted effect of over 50% in size
Summary of the method: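 Tet-on ROR gamma CHO cells (1,000/well) were plated 4 hr, given compounds in DMSO for 2 hr at 37 C, then induced with 1 uM final doxycycline for 16 hr. Viability was read as ATP by CellTiter-Glo luminescence after 30 min.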

[16] = biological target: Nuclear receptor ROR-gamma (Homo sapiens) (UniProt P51449); assay: qHTS assay to identify small molecule antagonists of the retinoid-related orphan receptor gamma (ROR-gamma) signaling pathway (AID 1159521; further: nearly all actives have a fitted effect of over 50% in size; further: potency means the concentration at half of the fitted maximal effect)
Summary of the method: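 Screening format: cell-based luciferase reporter in CHO cells with doxycycline-inducible RORγ. Compound pre-exposure lasts 2 h, doxycycline is 1 uM final, induction runs 16 h at 37 C, and ONE-Glo luminescence is read.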

[17] = qHTS assay to identify small molecule agonists of the AP-1 signaling pathway (AID 1159526; calls by dose curve)
[18] = biological target: Bile acid receptor (Homo sapiens) (UniProt Q96RI1); assay: qHTS assay to identify small molecule antagonists of the farnesoid-X-receptor (FXR) signaling pathway (AID 743217; active means well fitted inhibition curve with a large enough effect in the signal ratio in the repeat runs, not every such curve was filed as active; the % refers to the signal ratio)
Bile acid receptor (Homo sapiens), sequence (Q96RI1 whole entry, looked up): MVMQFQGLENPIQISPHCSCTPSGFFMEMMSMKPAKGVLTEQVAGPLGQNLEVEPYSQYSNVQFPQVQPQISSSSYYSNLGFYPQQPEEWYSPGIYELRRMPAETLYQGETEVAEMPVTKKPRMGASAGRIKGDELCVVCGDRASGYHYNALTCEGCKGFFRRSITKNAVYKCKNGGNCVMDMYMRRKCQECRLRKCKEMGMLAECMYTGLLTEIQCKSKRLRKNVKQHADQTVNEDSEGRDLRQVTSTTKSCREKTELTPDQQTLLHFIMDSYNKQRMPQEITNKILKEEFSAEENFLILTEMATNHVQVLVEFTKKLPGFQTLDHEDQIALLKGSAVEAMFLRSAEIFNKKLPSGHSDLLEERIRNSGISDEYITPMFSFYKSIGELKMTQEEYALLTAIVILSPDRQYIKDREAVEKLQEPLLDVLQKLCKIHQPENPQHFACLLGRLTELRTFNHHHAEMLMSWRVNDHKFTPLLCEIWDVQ
Summary of the method: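 In this cell-based antagonist screen, inhibition of CDCA-driven (50 uM final) UAS-beta-lactamase expression in HEK 293T cells was measured by FRET fluorescence following 16 h compound exposure at 37 °C.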

[19] = biological target: Bile acid receptor (Homo sapiens) (UniProt Q96RI1); assay: qHTS assay to identify small molecule agonists of the farnesoid-X-receptor (FXR) signaling pathway (AID 743220; active means well fitted activation curve with a large enough effect in the signal ratio in the repeat runs, not every such curve was filed as active; the % refers to the signal ratio)
Summary of the method: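 Beta-lactamase reporter under UAS control in GeneBLAzer FXR HEK 293T cells (5000/well) measured with LiveBLAzer FRET substrate after 2 h at room temperature. Compound exposure lasted 16 h at 37C.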

[20] = qHTS assay to identify small molecule agonists of the AP-1 signaling pathway - cell viability counter screen (AID 1159525; calls by dose curve; further: nearly all actives have a fitted effect of over 55% in size)
Summary of the method: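 ME-180 AP-1-bla, 2500 cells/well, Opti-MEM + 0.5% dialyzed FBS; overnight 37 °C; cpd 15-pt titration, 5 h 37 °C; CellTiter-Glo 30 min RT; luminescence read; normalised to TOAB and DMSO controls.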

| Compound | Potency [1] | Potency [2] | Potency [3] | Potency [4] | Potency [5] | Potency [6] | outcome [7] | outcome [8] | Potency [9] | Potency [10] | outcome [11] | Potency [12] | outcome [13] | Potency [14] | Potency [15] | Potency [16] | outcome [17] | Potency [18] | outcome [19] | Potency [20] |
| --- | --- | --- | --- | --- | --- | --- | --- | --- | --- | --- | --- | --- | --- | --- | --- | --- | --- | --- | --- | --- |
| Nc1ccc(Cl)c(Cl)c1 | inactive | inactive | inactive | inactive | inactive | inactive | inactive | inactive | inactive | inactive | inactive | inactive | inactive | inactive | inactive | inactive | inactive |  |  |  |
| CCCCC(CC)COC(=O)Cl (centres undefined) |  |  | inactive |  | inactive | inactive | inactive | inactive | inactive | inactive | inactive | inactive | inactive | inactive | inactive |  | inactive | inactive | inactive | inactive |
| CC(O)CCO (centres undefined) |  | inactive | inactive | inactive | inactive | inactive | inactive | inactive | inactive | inactive | inactive | inactive | inactive | inactive | inactive | inactive | inactive |  |  |  |
| Nc1ccc(-c2ccccc2)cc1 | inactive | inactive | inactive | inactive | inactive | inactive | inactive | inactive | inactive | inactive | inactive |  | inactive | inactive | inactive | inactive | inactive |  |  | inactive |
| Cc1ccc2c(c1N)C(=O)c1ccccc1C2=O | inactive | inactive | inactive | inactive | inactive | inactive |  |  | inactive | inactive | inactive | inactive |  | inactive | inactive | inactive | inactive |  | inactive |  |
| CCOC(=O)C(C)OC(=O)c1cc(Oc2ccc(C(F)(F)F)cc2Cl)ccc1[N+](=O)[O-] (centres undefined) |  | inactive | inactive | inactive |  | inactive |  |  | inactive | inactive | inactive | inactive | inactive | inactive | inactive |  | inactive |  |  |  |
| O=P(Oc1ccccc1)(Oc1ccccc1)Oc1ccccc1 |  | inactive | inactive | inactive | inactive | inactive | inactive | inactive | inactive | inactive | inactive | inactive | inactive | inactive | inactive |  | inactive |  | inactive |  |
| O=C1C=CC(=O)C=C1 | inactive |  | inactive |  |  | inactive |  |  | inactive | inactive | inactive | inactive |  |  |  | inactive | inactive |  |  | inactive |
| N#CCCCl |  |  | inactive |  | inactive | inactive | inactive | inactive | inactive | inactive | inactive | inactive | inactive | inactive | inactive | inactive | inactive |  |  |  |
| CCOC(=S)S |  |  | 29.3 µM (active) |  | inactive | inactive |  |  | 24.5 µM (active) and 20.7 µM (active) | inactive | inactive | inactive | inactive | inactive |  | 13.7 µM (active) and 16.3 µM (active) | inactive | inactive |  |  |
| c1cc(OCC2CO2)ccc1Cc1ccc(OCC2CO2)cc1 (centres undefined) |  |  | inactive |  | inactive | inactive |  |  | inactive | inactive | inactive | inactive |  | inactive | inactive | inactive |  | inactive | inactive | inactive |
| COC(=O)c1sccc1S(=O)(=O)NC(=O)Nc1nc(C)nc(OC)n1 |  | inactive | inactive | inactive | inactive | inactive | inactive | inactive | inactive | inactive | inactive | inactive | inactive | inactive | inactive |  | inactive |  |  | inactive |
| CN(C)C(=O)Nc1ccc(Cl)cc1 | inactive | inactive | inactive | inactive | inactive | inactive | inactive | inactive | inactive | inactive | inactive |  | inactive | inactive | inactive | inactive | inactive | inactive | inactive | inactive |
| CC(C)N(C(=O)SCC(Cl)=C(Cl)Cl)C(C)C | inactive | inactive | inactive | inactive | inactive | inactive | inactive | inactive |  | inactive | inactive | inactive |  | inactive | inactive | inactive |  | inactive | inactive | inactive |
| Nc1ccncc1 | inactive | inactive |  | inactive | inactive | inactive | inactive | inactive | inactive | inactive | inactive | inactive | inactive | inactive | inactive |  | inactive |  |  | inactive |
| C[C@]12CCC(=O)C[C@@H]1CC[C@@H]1[C@@H]2CC[C@]2(C)[C@@H](O)CC[C@@H]12 | inactive |  |  |  | inactive |  |  |  | inactive | inactive | inactive |  | inactive | inactive | inactive |  |  |  |  | inactive |
| c1ccc(P(c2ccccc2)c2ccccc2)cc1 |  | inactive | inactive | inactive | inactive | inactive | inactive | inactive | inactive | inactive | inactive |  |  | inactive | inactive | inactive | inactive |  |  |  |
